Test results from PubChem BioAssay (NCI).
About 79,000 compounds went through this panel and 15% of them were active in at least one assay; those are over-represented in the sample as a whole. Calls of active or inactive are those of the source. Rule as the data show it: active = growth inhibition above about 70%; inactive = the rest.

Key:
[1] = NCI Yeast Anticancer Drug Screen. Data for the rad52 strain (AID 147);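 also: 0% = growth of vehicle-treated control cultures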; conditions: S. cerevisiae rad52 mutant growth inhibition, hits give high values
In short: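 Screen used a yeast mutant impaired in DNA repair. After compound exposure, growth was measured. Values reflect inhibition compared with vehicle-treated cells.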

[2] = NCI Yeast Anticancer Drug Screen. Data for the wt1 strain (AID 149);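 also: 0% = growth of vehicle-treated wt1 cultures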; conditions: S. cerevisiae wt1 strain (SPY 50644) growth inhibition, hits give high values
In short: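 Growth inhibition read against vehicle controls after compound exposure of the wt1 yeast strain.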

[3] = NCI Yeast Anticancer Drug Screen. Data for the rad50EPP+ strain (AID 151);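 also: 0% = growth of vehicle-treated control cultures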; conditions: S. cerevisiae rad50 mutant strain, hits give high values
In short: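 Exposing the rad50EPP+ strain to each compound, growth was compared with vehicle-only cultures to give inhibition.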

[4] = NCI Yeast Anticancer Drug Screen. Data for the mgt1 strain (AID 153); conditions: S. cerevisiae mgt1 mutant growth inhibition, hits give high values
In short: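 Genetically defined yeast (mgt1) treated with compound; inhibition of growth expressed against vehicle-treated controls.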

[5] = NCI Yeast Anticancer Drug Screen. Data for the rad50 strain (AID 155);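 also: 0% = growth of vehicle-only cultures of the same strain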; conditions: S. cerevisiae rad50 strain growth inhibition, hits give high values
In short: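 Readout: growth inhibition relative to vehicle-treated cultures. Compound exposure was carried out in a genetically defined yeast strain deficient in DNA damage repair.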

[6] = NCI Yeast Anticancer Drug Screen. Data for the mec2-1 strain (AID 157); conditions: S. cerevisiae mec2-1 strain, hits give high values
In short: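 Readout is yeast growth inhibition, normalised to vehicle-treated controls, in the mec2-1 strain exposed to compound.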

[7] = NCI Yeast Anticancer Drug Screen. Data for the rad14 strain (AID 159);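 also: 0% = growth of vehicle-treated control cultures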; conditions: S. cerevisiae rad14 strain growth inhibition, hits give high values
In short: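 Growth inhibition vs vehicle controls; genetically altered yeast strain (DNA damage repair defect) treated with test compounds.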

[8] = NCI Yeast Anticancer Drug Screen. Data for the sgs1 mgt1 strain (AID 161);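 also: 0% = growth of cultures given vehicle only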; conditions: S. cerevisiae sgs1 mgt1 strain, hits give high values
In short: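 Growth of a repair-deficient yeast mutant was monitored after compound treatment and expressed as inhibition relative to vehicle-treated cultures.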

[9] = NCI Yeast Anticancer Drug Screen. Data for the CLN2oe strain (AID 163);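 also: 0% = growth of vehicle-only control cultures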; conditions: S. cerevisiae CLN2oe strain, hits give high values
In short: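 Values reflect how much compound exposure reduced yeast growth, referenced to vehicle-exposed cells. Assay organism is a strain with a defined genetic change affecting cell-cycle control.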

[10] = NCI Yeast Anticancer Drug Screen. Data for the cln2 rad14 strain (AID 165);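 also: 0% = growth equal to vehicle treated cultures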; conditions: S. cerevisiae cln2 rad14 strain, hits give high values
In short: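 Relative to vehicle controls, growth inhibition of compound-treated cln2 rad14 yeast was recorded.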

[11] = NCI Yeast Anticancer Drug Screen. Data for the bub3 strain (AID 167); conditions: S. cerevisiae bub3 mutant strain, hits give high values
In short: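 Readout: yeast growth inhibition, expressed relative to vehicle-only wells. The test organism is a mutant strain from a panel with lesions in DNA repair or checkpoint genes.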

[12] = NCI Yeast Anticancer Drug Screen. Data for the wt2 strain (AID 169);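 also: 0% = growth of vehicle-treated yeast cultures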; conditions: S. cerevisiae wt2 strain growth inhibition, hits give high values
In short: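 Values express reduction in yeast growth under compound treatment, referenced to vehicle-treated cells.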

[13] = NCI Yeast Anticancer Drug Screen. Data for the mlh1 strain (AID 171);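 also: 0% = growth of vehicle-treated control cultures of the same strain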; conditions: S. cerevisiae mlh1 strain growth inhibition, hits give high values
In short: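 Steps: expose the defined-mutant yeast strain to compound; expose a parallel culture to vehicle; measure growth; express compound effect as inhibition relative to the vehicle culture.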

[14] = NCI Yeast Anticancer Drug Screen. Data for the sgs1 strain (AID 173);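 also: 0% = growth of vehicle-only control cultures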; conditions: S. cerevisiae sgs1 mutant, hits give high values
In short: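 Treat defined-mutant yeast with compound; measure growth; calculate inhibition relative to vehicle-treated cells.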

[15] = NCI Yeast Anticancer Drug Screen. Data for the mlh1 rad18 strain (AID 175); conditions: S. cerevisiae mlh1 rad18 strain growth inhibition, hits give high values
In short: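 Test agents were incubated with a yeast strain of defined genotype (DNA damage repair defect). Inhibition of growth was derived by comparison with vehicle-exposed cultures.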

[16] = NCI Yeast Anticancer Drug Screen. Data for the rad18 strain (AID 177); conditions: S. cerevisiae rad18 mutant growth inhibition, hits give high values
In short: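 A genetically defined yeast mutant impaired in DNA damage repair was treated with test compounds, then its growth was measured against cultures receiving vehicle alone.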

[17] = at 5.0 µM (retest, dose inferred, filed as 0.5)
[18] = at 50.0 µM (retest, dose inferred, filed as 5.0)

Measured: growth inhibition

CO[C@H]1C[C@](C)(O)Cc2cc3c(c(O)c21)C(=O)c1c(O)cc2c(c1C3=O)O[C@@H]1O[C@@]2(C)[C@H](O)[C@@H](N(C)C)[C@@H]1O
inactive: [1]; at 1.2 µM -22% | [1]; at 3.7 µM -13% | [1]; at 11.0 µM 5% | [1]; at 33.0 µM 60% | [2]; at 1.2 µM -38% | [2]; at 3.7 µM -38% | [2]; at 11.0 µM -39% | [2]; at 33.0 µM -44% | [2]; at 100.0 µM -37% | [3]; at 1.2 µM -28% | [3]; at 3.7 µM -5% | [3]; at 11.0 µM -9% | [3]; at 33.0 µM -12% | [3]; at 100.0 µM 33% | [4]; at 1.2 µM -28% | [4]; at 3.7 µM -23% | [4]; at 11.0 µM -19% | [4]; at 33.0 µM -22% | [4]; at 100.0 µM -32% | [5]; at 1.2 µM -44% | [5]; at 3.7 µM -7% | [5]; [17] -11% | [5]; at 11.0 µM 17% | [5]; at 50.0 µM 20.9% | [6]; at 1.2 µM -19% | [6]; at 3.7 µM -7% | [6]; [17] -3% | [6]; at 11.0 µM -21% | [6]; at 33.0 µM -4% | [6]; [18] -11% | [6]; at 50.0 µM -11.2% | [6]; at 100.0 µM -6% | [7]; at 1.2 µM -32% | [7]; at 3.7 µM -44% | [7]; at 11.0 µM -63% | [7]; at 33.0 µM -53% | [7]; at 100.0 µM -51% | [8]; [17] -16% | [8]; [18] -1% | [8]; at 50.0 µM 14.3% | [9]; at 1.2 µM -11% | [9]; at 3.7 µM -29% | [9]; at 11.0 µM -8% | [9]; at 33.0 µM -14% | [9]; at 100.0 µM -33% | [10]; [17] 25% | [10]; [18] 31% | [10]; at 50.0 µM 21.9% | [11]; at 1.2 µM -15% | [11]; at 3.7 µM -11% | [11]; [17] -2% | [11]; at 11.0 µM -30% | [11]; at 33.0 µM -31% | [11]; [18] 15% | [11]; at 50.0 µM -10.6% | [11]; at 100.0 µM -20% | [12]; at 1.2 µM -19% | [12]; at 3.7 µM -21% | [12]; at 11.0 µM -26% | [12]; at 33.0 µM -19% | [12]; at 100.0 µM -12% | [13]; at 1.2 µM -42% | [13]; at 3.7 µM -38% | [13]; at 11.0 µM -14% | [13]; at 33.0 µM -36% | [13]; at 100.0 µM -22% | [14]; at 1.2 µM -28% | [14]; at 3.7 µM -28% | [14]; at 11.0 µM -24% | [14]; at 33.0 µM -7% | [14]; at 100.0 µM 2% | [15]; [17] -19% | [15]; [18] 0% | [16]; at 1.2 µM -27% | [16]; at 3.7 µM -27% | [16]; at 11.0 µM -29% | [16]; at 33.0 µM -27% | [16]; at 100.0 µM -18%
active: [1]; at 100.0 µM 87% | [5]; at 33.0 µM 72% | [5]; [18] 75% | [5]; at 100.0 µM 85% | [15]; at 50.0 µM 73.2%

O=[N+]([O-])/C=C/c1ccc2ccccc2c1
active: [1]; at 3.7 µM 72% | [1]; at 11.0 µM 100% | [1]; at 33.0 µM 100% | [1]; at 100.0 µM 99% | [2]; at 11.0 µM 99% | [2]; at 33.0 µM 100% | [2]; at 100.0 µM 100% | [3]; at 3.7 µM 98% | [3]; at 11.0 µM 99% | [3]; at 33.0 µM 99% | [3]; at 100.0 µM 99% | [4]; at 11.0 µM 100% | [4]; at 33.0 µM 100% | [4]; at 100.0 µM 99% | [5]; at 3.7 µM 95% | [5]; at 11.0 µM 100% | [5]; at 33.0 µM 100% | [5]; [18] 90% | [5]; at 50.0 µM 99.1% | [5]; at 100.0 µM 99% | [6]; at 3.7 µM 89% | [6]; at 11.0 µM 100% | [6]; at 33.0 µM 100% | [6]; [18] 96% | [6]; at 50.0 µM 99.2% | [6]; at 100.0 µM 97% | [7]; at 3.7 µM 71% | [7]; at 11.0 µM 99% | [7]; at 33.0 µM 99% | [7]; at 100.0 µM 100% | [8]; [18] 95% | [8]; at 50.0 µM 99.3% | [9]; at 11.0 µM 99% | [9]; at 33.0 µM 99% | [9]; at 100.0 µM 99% | [10]; [17] 98% | [10]; [18] 93% | [10]; at 50.0 µM 98.2% | [11]; [17] 98% | [11]; at 11.0 µM 99% | [11]; at 33.0 µM 99% | [11]; [18] 94% | [11]; at 50.0 µM 98.8% | [11]; at 100.0 µM 99% | [12]; at 11.0 µM 100% | [12]; at 33.0 µM 100% | [12]; at 100.0 µM 99% | [13]; at 11.0 µM 100% | [13]; at 33.0 µM 100% | [13]; at 100.0 µM 100% | [14]; at 3.7 µM 98% | [14]; at 11.0 µM 100% | [14]; at 33.0 µM 100% | [14]; at 100.0 µM 100% | [15]; [18] 93% | [15]; at 50.0 µM 98.8% | [16]; at 11.0 µM 99% | [16]; at 33.0 µM 100% | [16]; at 100.0 µM 99%
inactive: [1]; at 1.2 µM 28% | [2]; at 1.2 µM -1% | [2]; at 3.7 µM 7% | [3]; at 1.2 µM 67% | [4]; at 1.2 µM -1% | [4]; at 3.7 µM 61% | [5]; at 1.2 µM 33% | [5]; [17] 1% | [6]; at 1.2 µM 2% | [6]; [17] 33% | [7]; at 1.2 µM 11% | [8]; [17] -35% | [9]; at 1.2 µM 4% | [9]; at 3.7 µM 53% | [11]; at 1.2 µM 6% | [11]; at 3.7 µM 61% | [12]; at 1.2 µM -5% | [12]; at 3.7 µM 18% | [13]; at 1.2 µM 1% | [13]; at 3.7 µM 38% | [14]; at 1.2 µM 23% | [15]; [17] -256% | [16]; at 1.2 µM 6% | [16]; at 3.7 µM 48%
